Assay results published in PubChem BioAssay (Tox21).
Unmarked numbers belong to inactive results. Records with an inconclusive call do not appear. A call without a number means that no potency is given here. Activity calls are given as the source filed them. Unless noted, calls come from the whole dose curve.

What was measured:
[1] = Nuclear factor erythroid 2-related factor 2/antioxidant responsive element (Nrf2/ARE) small molecule agonists: qHTS cell viability counter screen in human keratinocytes (AID 1919968; active = well fitted curve in the direction sought with a large enough effect in the repeat runs; an effect the other way counts as inactive or inconclusive; note: nearly all actives have a fitted effect of over 55% in size; note: potency is the fitted concentration of half-maximal effect)
Procedure, shortened: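 Seed 1,500 KeratinoSens cells per well, then incubate 5 h at 37 C/5% CO2. Add compounds in DMSO and incubate 23 h. Add CellTiter-Fluor, wait 1 h and read fluorescence.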

[2] = Nuclear factor erythroid 2-related factor 2/antioxidant responsive element (Nrf2/ARE) small molecule agonists: luciferase reporter gene qHTS assay in human keratinocytes (AID 1919969); note: nearly all actives have a fitted effect of over 35% in size; note: potency is the fitted concentration of half-maximal effect
[3] = target: Gonadotropin-releasing hormone receptor (Homo sapiens) (UniProt P30968); test: Human gonadotropin-releasing hormone receptor (GnRHR) small molecule agonists, calcium flux assay in GnRHR-HEK293 cells (AID 1920063); note: nearly all actives have a fitted effect of over 35% in size; note: potency is the fitted concentration of half-maximal effect
Procedure, shortened: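 Cells: HEK293 stably expressing human GnRHR. Steps: overnight (18 h) culture, 1 h calcium dye loading at 37 C, compound addition, kinetic fluorescence read at 480/540 nm. Each compound tested at 15 concentrations in triplicate.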

[4] = target: KiSS-1 receptor (Homo sapiens) (UniProt Q969F8); test: Human kisspeptin (KISS1R) small molecule agonists, calcium flux assay in KISS1R-HEK293 cells (AID 1920064; active = well fitted curve in the direction sought with a large enough effect in the repeat runs; an effect the other way counts as inactive or inconclusive)
Procedure, shortened: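 Cells plated and incubated 18 h; dye added, 1 h at 37 C; compounds in DMSO pinned in; signal read at 480/540 nm every second for 3 min. Each compound tested at 15 concentrations in triplicate.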

[5] = G protein-coupled receptor (GPCR) small molecule agonists, calcium flux assay: HEK293 wild type cell line counter screen (AID 1920065)
Procedure, shortened: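 Counter-screen of the Tox21 10K library for non-specific calcium release: dye-loaded cells received compounds in DMSO and were monitored by kinetic fluorescence (480/540 nm, 3 min). Fifteen concentrations, run in triplicate.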

[6] = p53 small molecule agonists, cell-based qHTS assay with human liver microsomes (AID 1963577)
Procedure, shortened: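 Compounds act here after metabolic activation: human liver microsomes and NADPH, both at 0.5 mg/mL final, were co-added to p53RE-bla cells. Incubation ran 16 h at 37 C, followed by LiveBLAzer detection.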

[7] = p53 small molecule agonists, cell-based qHTS assay with rat liver microsomes (AID 1963578)
Procedure, shortened: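 Read-out is beta-lactamase reporter fluorescence (LiveBLAzer, 2 h, room temperature, dark) in p53RE-bla cells treated 16 h at 37 C with compound, rat liver microsomes and NADPH, both 0.5 mg/mL final.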

[8] = p53 small molecule agonists, cell-based qHTS assay with human liver microsomes: qHTS cell viability counter screen (AID 1963579); note: nearly all actives have a fitted effect of over 45% in size
Procedure, shortened: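 Cells carrying the p53 response-element beta-lactamase reporter are treated for 16 h at 37 C with test compounds in the presence of human liver microsomes and NADPH (both 0.5 mg/mL final); ATP-based CellTiter-Glo luminescence then reports viability.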

[9] = p53 small molecule agonists, cell-based qHTS assay with rat liver microsomes: qHTS cell viability counter screen (AID 1963580); note: nearly all actives have a fitted effect of over 45% in size
Procedure, shortened: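 p53RE-bla HCT-116 cells (4,000/well) rested 5 h at 37 C, then given Tox21 compounds in DMSO with rat liver microsomes (0.5 mg/mL final) plus NADPH (0.5 mg/mL final) for 16 h at 37 C. Viability read by CellTiter-Glo luminescence after 30 min at room temperature.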

[10] = p53 small molecule agonists, cell-based qHTS assay: qHTS cell viability counter screen (AID 1963581); note: nearly all actives have a fitted effect of over 45% in size
Procedure, shortened: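 Cells: HCT-116 with p53 response element-driven beta-lactamase. Treatment: 16 h, 37 C, compounds in DMSO. Read: CellTiter-Glo luminescence after 30 min RT.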

[11] = target: 5-hydroxytryptamine receptor 2A (Homo sapiens) (UniProt P28223); test: 5-hydroxytryptamine receptor 2A (HTR2A) small molecule agonists, cell-based qHTS assay (AID 1963587); note: nearly all actives have a fitted effect of over 30% in size; note: potency is the fitted concentration of half-maximal effect
Procedure, shortened: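 HTR2A-CHO cells, plated 18 h at 37 C/5% CO2, dye-loaded 1 h at 37 C; compounds in DMSO added by pin tool (agonist mode). Intracellular calcium flux read as kinetic fluorescence on FDSS over 2 min at 1 s intervals.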

[12] = target: Muscarinic acetylcholine receptor M1 (Homo sapiens) (UniProt P11229); test: Cholinergic receptor muscarinic 1 (CHRM1) small molecule antagonists, cell-based qHTS assay (AID 1963588); note: nearly all actives have a fitted effect of over 40% in size
Procedure, shortened: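 CHRM1-CHO calcium-flux assay, antagonist mode. Cells were seeded 18 h, dye-loaded 1 h at 37 C and given compound for 5 min at RT, then acetylcholine was added at 50nM. FDSS fluorescence was read 3 min; 15 concentrations, three runs.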

[13] = target: Muscarinic acetylcholine receptor M1 (Homo sapiens) (UniProt P11229); test: Cholinergic receptor muscarinic 1 (CHRM1) small molecule agonists, cell-based qHTS assay (AID 1963589); note: nearly all actives have a fitted effect of over 35% in size
Procedure, shortened: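 Agonist-mode qHTS in CHO cells stably carrying human muscarinic M1. Intracellular calcium is tracked by fluorescence every second after compound transfer; each compound runs at 15 concentrations in three independent runs.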

[14] = cAMP Responsive Elements (CRE) small molecule agonists, cell-based qHTS assay (AID 1963590)
Procedure, shortened: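 Agonist mode qHTS in CRE-bla HEK 293T cells: compounds dosed from DMSO for 3 h at 37 C/5% CO2, followed by LiveBLAzer B/G FRET substrate for 2 h at room temperature.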

[15] = cAMP Responsive Elements (CRE) small molecule antagonists, cell-based qHTS assay (AID 1963591; active = well fitted inhibition curve with a large enough effect in the signal ratio in the repeat runs, not every such curve was filed as active; the % refers to the signal ratio)
Procedure, shortened: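 Antagonist mode: test compounds are co-incubated with the adenylyl cyclase activator NKH477 (0.25 uM final) on CRE-bla HEK293T cells for 3 h at 37 °C, followed by LiveBLAzer substrate loading.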

[16] = target: Beta-2 adrenergic receptor (Homo sapiens) (UniProt P07550); test: Adrenergic beta2 receptor (ADRB2) small molecule antagonists, cell-based qHTS assay (AID 1963592); note: series mostly up to about 92 µM; nearly all actives have a fitted effect of over 50% in size
Procedure, shortened: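 Cells (CHO, stable ADRB2 overexpression) incubated 18-20hr at 37C; compounds added from DMSO; agonist mix (1nM isoproterenol, 100uM IBMX, 25uM Ro-20-1724) added; 0.5hr RT; d2-cAMP and anti-cAMP-cryptate added; 1hr RT; 665/615 nm read.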

[17] = target: Beta-2 adrenergic receptor (Homo sapiens) (UniProt P07550); test: Adrenergic beta2 receptor (ADRB2) small molecule agonists, cell-based qHTS assay (AID 1963593);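 note: CHO cells stably overexpressing human ADRB2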
Procedure, shortened: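 CHO cells stably over-expressing ADRB2 were plated overnight at 37C, then dosed with compounds plus a stimulation mix containing 100uM IBMX and 25uM Ro-20-1724 for 0.5hr at room temperature. cAMP was measured by HTRF competition, 1hr.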

[18] = target: D(2) dopamine receptor (Homo sapiens) (UniProt P14416); test: Dopamine D2 receptor (DRD2) small molecule agonists, cell-based qHTS assay (AID 1963594); note: nearly all actives have a fitted effect of over 35% in size
Procedure, shortened: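 HEK293 cells stably expressing DRD2 were cultured 24 h at 37 C, then given Ro20-1724 (0.1 mM final) and compounds for 10 min at room temperature. NKH477 (200nM) was then added for 30 min. cAMP was read by HTRF.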

[19] = target: D(2) dopamine receptor (Homo sapiens) (UniProt P14416); test: Dopamine D2 receptor (DRD2) small molecule antagonists, cell-based qHTS assay (AID 1963595; active = well fitted inhibition curve with a large enough effect in the signal ratio in the repeat runs, with a control signal flat; the % refers to the signal ratio; note: potency is the fitted concentration of half-maximal effect)
Procedure, shortened: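 HEK293 cells stably expressing DRD2 were preincubated with 0.1 mM Ro20-1724, then with compound for 10 min at room temperature. Cells were stimulated with 200 nM NKH477 plus 12 nM quinpirole for 30 min, and cAMP was read by HTRF.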

[20] = p53 small molecule agonists, cell-based qHTS assay (AID 1963582; active = well fitted activation curve with a large enough effect in the signal ratio in the repeat runs, not every such curve was filed as active; the % refers to the signal ratio)
Procedure, shortened: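 Quantitative HTS in p53RE-bla cells: after a 5 h settling period, compounds delivered in DMSO were left on cells for 16 h at 37 C, and reporter induction was measured as fluorescence following 2 h substrate loading.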

Gonadotropin-releasing hormone receptor (Homo sapiens), sequence (P30968 whole entry, looked up): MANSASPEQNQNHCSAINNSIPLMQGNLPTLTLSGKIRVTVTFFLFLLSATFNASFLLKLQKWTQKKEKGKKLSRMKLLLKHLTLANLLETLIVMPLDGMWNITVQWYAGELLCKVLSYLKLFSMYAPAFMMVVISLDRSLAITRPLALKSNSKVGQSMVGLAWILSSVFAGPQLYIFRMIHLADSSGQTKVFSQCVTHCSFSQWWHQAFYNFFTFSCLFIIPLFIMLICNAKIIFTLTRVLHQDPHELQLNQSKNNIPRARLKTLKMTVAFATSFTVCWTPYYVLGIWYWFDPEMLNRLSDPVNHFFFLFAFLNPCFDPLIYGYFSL
D(2) dopamine receptor (Homo sapiens), sequence (P14416 whole entry, looked up): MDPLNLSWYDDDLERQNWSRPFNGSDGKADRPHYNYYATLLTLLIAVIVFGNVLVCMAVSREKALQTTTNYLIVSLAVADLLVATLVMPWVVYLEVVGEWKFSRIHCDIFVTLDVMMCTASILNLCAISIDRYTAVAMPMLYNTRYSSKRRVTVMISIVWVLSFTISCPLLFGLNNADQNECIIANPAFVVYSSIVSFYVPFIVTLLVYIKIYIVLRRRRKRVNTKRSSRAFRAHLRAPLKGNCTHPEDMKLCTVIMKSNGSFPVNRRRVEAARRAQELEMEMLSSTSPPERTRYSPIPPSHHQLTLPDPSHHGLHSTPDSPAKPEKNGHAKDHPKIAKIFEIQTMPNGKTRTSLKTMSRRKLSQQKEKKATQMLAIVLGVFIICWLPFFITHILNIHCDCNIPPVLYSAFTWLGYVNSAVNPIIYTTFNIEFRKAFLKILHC
Muscarinic acetylcholine receptor M1 (Homo sapiens), sequence (P11229 whole entry, looked up): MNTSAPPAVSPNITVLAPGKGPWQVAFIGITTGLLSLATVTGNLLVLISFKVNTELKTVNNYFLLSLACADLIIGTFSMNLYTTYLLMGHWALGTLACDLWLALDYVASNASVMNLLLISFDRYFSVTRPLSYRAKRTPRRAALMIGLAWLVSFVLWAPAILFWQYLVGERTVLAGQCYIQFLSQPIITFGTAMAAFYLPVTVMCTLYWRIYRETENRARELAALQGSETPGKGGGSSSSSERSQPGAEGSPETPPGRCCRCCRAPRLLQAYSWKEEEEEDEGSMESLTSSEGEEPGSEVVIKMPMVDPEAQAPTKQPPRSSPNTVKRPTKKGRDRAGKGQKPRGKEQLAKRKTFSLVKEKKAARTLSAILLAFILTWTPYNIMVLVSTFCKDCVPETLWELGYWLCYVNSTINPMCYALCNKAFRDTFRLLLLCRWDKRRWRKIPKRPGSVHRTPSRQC
KiSS-1 receptor (Homo sapiens), sequence (Q969F8 whole entry, looked up): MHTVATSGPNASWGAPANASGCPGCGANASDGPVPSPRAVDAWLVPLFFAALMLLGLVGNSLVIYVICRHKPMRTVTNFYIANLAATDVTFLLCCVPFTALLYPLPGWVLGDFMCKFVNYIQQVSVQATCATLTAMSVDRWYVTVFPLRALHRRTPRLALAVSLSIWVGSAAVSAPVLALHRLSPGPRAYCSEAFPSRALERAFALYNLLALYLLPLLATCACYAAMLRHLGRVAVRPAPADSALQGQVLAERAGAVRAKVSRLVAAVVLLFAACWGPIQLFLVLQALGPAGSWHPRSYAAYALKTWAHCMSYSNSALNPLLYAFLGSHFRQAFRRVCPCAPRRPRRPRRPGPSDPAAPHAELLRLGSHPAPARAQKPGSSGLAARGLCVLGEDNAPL
Beta-2 adrenergic receptor (Homo sapiens), sequence (P07550 whole entry, looked up): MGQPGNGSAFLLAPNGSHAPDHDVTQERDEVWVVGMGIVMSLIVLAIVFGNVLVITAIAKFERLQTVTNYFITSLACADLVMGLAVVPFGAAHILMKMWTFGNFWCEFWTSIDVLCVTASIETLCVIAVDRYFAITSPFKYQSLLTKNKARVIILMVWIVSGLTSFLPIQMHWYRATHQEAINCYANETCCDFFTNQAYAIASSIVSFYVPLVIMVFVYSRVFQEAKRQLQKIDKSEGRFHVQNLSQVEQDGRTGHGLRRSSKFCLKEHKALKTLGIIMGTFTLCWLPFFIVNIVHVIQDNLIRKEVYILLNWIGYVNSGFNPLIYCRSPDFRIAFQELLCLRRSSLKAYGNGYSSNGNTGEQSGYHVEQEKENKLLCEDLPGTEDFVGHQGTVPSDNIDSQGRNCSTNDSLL
5-hydroxytryptamine receptor 2A (Homo sapiens), sequence (P28223 whole entry, looked up): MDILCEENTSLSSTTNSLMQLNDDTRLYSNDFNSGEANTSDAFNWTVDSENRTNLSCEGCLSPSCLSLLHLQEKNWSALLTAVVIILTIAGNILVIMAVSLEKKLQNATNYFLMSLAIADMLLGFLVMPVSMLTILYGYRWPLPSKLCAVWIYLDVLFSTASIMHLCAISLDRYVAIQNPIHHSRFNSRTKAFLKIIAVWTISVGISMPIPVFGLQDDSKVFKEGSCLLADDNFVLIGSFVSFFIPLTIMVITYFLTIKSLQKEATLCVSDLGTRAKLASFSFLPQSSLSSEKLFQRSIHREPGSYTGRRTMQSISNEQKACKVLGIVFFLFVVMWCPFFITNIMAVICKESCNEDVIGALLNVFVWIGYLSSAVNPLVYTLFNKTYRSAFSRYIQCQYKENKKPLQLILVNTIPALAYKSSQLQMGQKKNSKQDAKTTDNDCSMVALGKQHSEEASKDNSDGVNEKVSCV

Structure (SMILES)	Potency [1]	Potency [2]	Potency [3]	outcome [4]	outcome [5]	Potency [6]	Potency [7]	Potency [8]	Potency [9]	Potency [10]	Potency [11]	Potency [12]	Potency [13]	Potency [14]	Potency [15]	Potency [16]	Potency [17]	Potency [18]	Potency [19]	Potency [20]
COCCCN1CCC(NC(=O)c2cc(Cl)c(N)c3c2OCC3)CC1	inactive	inactive	inactive	inactive	inactive	inactive	inactive	inactive	inactive	inactive	inactive	inactive	inactive	inactive	inactive	inactive	inactive	inactive	inactive	–
CCN1CCN(c2cc3c(cc2F)c(=O)c(C(=O)O)cn3C2CC2)CC1	inactive	inactive	inactive	inactive	inactive	inactive	inactive	inactive	inactive	inactive	–	–	–	–	–	–	–	inactive	–	inactive
CC(N)C12CC3CC(CC(C3)C1)C2 (stereo not drawn)	inactive	inactive	inactive	inactive	inactive	inactive	inactive	inactive	inactive	inactive	–	–	–	inactive	–	inactive	inactive	–	inactive	inactive
C[C@@H]1C[C@H]2[C@@H]3CCC4=CC(=O)C=C[C@]4(C)[C@@]3(F)[C@@H](O)C[C@]2(C)[C@H]1C(=O)CO	inactive	inactive	inactive	inactive	inactive	inactive	inactive	inactive	inactive	inactive	–	–	–	inactive	–	inactive	inactive	–	inactive	inactive
C1CCN2C[C@@H]3C[C@@H](CN4CCCC[C@@H]34)[C@H]2C1	inactive	inactive	inactive	inactive	inactive	inactive	inactive	inactive	inactive	inactive	–	–	–	–	inactive	inactive	–	–	inactive	inactive
CC(=O)O[C@@H]1C(=O)O[C@@H]2[C@H]1OC(=O)[C@@H]2OC(C)=O	inactive	29.8 µM (active)	inactive	inactive	inactive	inactive	inactive	inactive	inactive	inactive	0.756 µM (active)	inactive	inactive	inactive	inactive	inactive	inactive	inactive	inactive	–
Nc1nc(N)nc(-c2cc(Cl)ccc2Cl)n1	inactive	inactive	inactive	inactive	inactive	inactive	inactive	inactive	inactive	inactive	–	–	–	inactive	–	inactive	–	–	inactive	inactive
COC(=O)C(c1ccccc1Cl)N1CCc2sccc2C1 (stereo not drawn)	inactive	inactive	inactive	inactive	inactive	inactive	inactive	inactive	inactive	inactive	–	–	–	–	–	inactive	inactive	inactive	inactive	inactive
Cc1cccc(C)c1OCC(C)N (stereo not drawn)	inactive	inactive	inactive	inactive	inactive	inactive	inactive	inactive	inactive	inactive	–	–	–	inactive	–	–	inactive	–	inactive	inactive
CC(C)=CCC/C(C)=C/CC/C(C)=C/C(=O)OCC(=O)[C@@]1(O)CC[C@H]2[C@@H]3CCC4=CC(=O)C=C[C@]4(C)[C@H]3[C@@H](O)C[C@@]21C	6.68 µM (active)	inactive	inactive	inactive	inactive	inactive	inactive	inactive	inactive	inactive	inactive	inactive	inactive	inactive	inactive	inactive	–	inactive	–	–
CC(C)(C)NCC(O)c1cc(O)cc(O)c1 (stereo not drawn)	inactive	inactive	0.268 µM (active)	inactive	inactive	inactive	inactive	inactive	inactive	inactive	–	–	–	–	–	–	–	inactive	10.6 µM (active)	inactive
O=C(O)CCC(=O)c1ccc(-c2ccccc2)cc1	inactive	inactive	inactive	inactive	inactive	inactive	inactive	inactive	inactive	inactive	inactive	inactive	inactive	–	–	inactive	–	–	inactive	–
N=C1N=C(N)c2ccccc21	61.1 µM (active)	27.3 µM (active)	inactive	inactive	inactive	inactive	inactive	inactive	inactive	inactive	inactive	inactive	inactive	–	inactive	inactive	inactive	inactive	inactive	–
C1CC(COCC2CO2)CCC1COCC1CO1 (stereo not drawn)	inactive	61.1 µM (active)	inactive	inactive	inactive	inactive	inactive	inactive	inactive	inactive	inactive	inactive	inactive	–	–	inactive	–	inactive	inactive	–
Oc1ccc(-c2ccc(O)cc2)cc1	inactive	30.8 µM (active)	inactive	inactive	inactive	inactive	inactive	inactive	inactive	inactive	inactive	inactive	inactive	–	inactive	inactive	–	inactive	inactive	–
